Only some compounds are listed: those with a hit (about 3.5% of all), similar ones and a draw of the others.
Kir21 inh: inhibitors of mouse Kir2.1 inward-rectifier potassium channel | 0.85% of 310,000 active | B-score at 10 µM | AID 1672 | HEK293-Kir2.1, FluxOR thallium flux fluorescence; hits give low values | P35561;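 active = fluorescence ratio B-score at or below minus 3 SD of library scores, with starting-brightness B-score within 2 SD, cut at about -4.2 in these data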;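 also: channel flux triggered by added potassium and thallium sulfate stimulus; B-score of peak minus minimum fluorescence over baseline after thallium stimulus; more negative B-score means stronger Kir2.1 block with less thallium influx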
KCNK3 block: human KCNK3 channel inhibition, primary screen | O14649 | CHO-KCNK3 thallium flux, FluxOR fluorescence; hits give low values | B-score at 10 µM | 0.84% of 340,000 active | AID 602410;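 active = B-score under library mean minus 4 SD, starting fluorescence ratio at most library mean plus 5 SD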;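 also: more negative B-score means stronger inhibition of thallium flux through KCNK3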
TMEM16A act: mouse TMEM16A channel activation, primary screen. Q8BHY3. 0.3% of 340,000 active. AID 623877. B-score at 10 µM. HEK293 TMEM16A/YFP-H148Q/I152L, iodide quench fluorescence; hits give low values;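 active = fluorescence-ratio B-score plate-corrected deviation score at least 3 library SD below zero, with starting fluorescence score within 5 deviations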;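 also: channel opened by trigger with iodide after compound preincubation; score built on the fluorescence ratio of max minus min over baseline; more negative score means more quench and so TMEM16A activation or potentiation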
Target sequence (Q8BHY3 whole entry, looked up): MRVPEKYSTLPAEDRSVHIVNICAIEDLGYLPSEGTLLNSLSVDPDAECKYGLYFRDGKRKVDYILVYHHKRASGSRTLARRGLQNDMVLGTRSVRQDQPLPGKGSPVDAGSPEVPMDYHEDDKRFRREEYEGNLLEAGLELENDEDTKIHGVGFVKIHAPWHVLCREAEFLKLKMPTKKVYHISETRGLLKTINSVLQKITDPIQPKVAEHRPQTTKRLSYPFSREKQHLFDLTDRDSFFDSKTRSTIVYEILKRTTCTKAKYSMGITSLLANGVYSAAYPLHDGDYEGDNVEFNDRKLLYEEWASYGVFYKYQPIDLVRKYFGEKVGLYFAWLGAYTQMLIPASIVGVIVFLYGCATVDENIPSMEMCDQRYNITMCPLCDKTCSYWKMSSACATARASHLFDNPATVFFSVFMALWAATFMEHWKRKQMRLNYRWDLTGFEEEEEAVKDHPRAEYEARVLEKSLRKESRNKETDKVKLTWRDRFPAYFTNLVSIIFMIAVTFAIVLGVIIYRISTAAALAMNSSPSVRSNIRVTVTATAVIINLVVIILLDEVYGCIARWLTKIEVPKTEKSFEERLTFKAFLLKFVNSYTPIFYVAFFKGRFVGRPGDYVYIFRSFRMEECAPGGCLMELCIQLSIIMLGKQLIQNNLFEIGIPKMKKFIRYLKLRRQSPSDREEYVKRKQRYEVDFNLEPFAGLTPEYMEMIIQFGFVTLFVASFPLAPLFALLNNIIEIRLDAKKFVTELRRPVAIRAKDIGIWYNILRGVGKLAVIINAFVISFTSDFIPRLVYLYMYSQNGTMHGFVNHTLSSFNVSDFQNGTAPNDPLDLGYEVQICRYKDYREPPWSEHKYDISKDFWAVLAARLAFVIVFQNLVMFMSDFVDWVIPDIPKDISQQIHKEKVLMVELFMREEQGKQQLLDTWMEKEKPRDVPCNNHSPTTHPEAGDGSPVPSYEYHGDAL
KCNK9 block: human KCNK9 channel inhibition. Q9NPC2. HEK293 KCNK9, FluxOR thallium flux fluorescence; hits give low values. B-score at 10 µM. 1.2% of 310,000 active. AID 488922;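 active = ratio B-score over 3 SD below the library mean, with starting fluorescence within 5 SD of its mean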;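 also: negative B-score means less thallium flux so channel inhibition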
TMEM16A inh: mouse TMEM16A channel inhibition, primary screen; HEK293 TMEM16A/YFP iodide influx fluorescence, ionomycin; Q8BHY3; 1.2% of 310,000 active; AID 588511; normalized B-score (activity score, 25-100; higher = stronger inhibition) at 10 µM;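 active = ratio plate-corrected score three or more library SD toward inhibition, starting fluorescence score within five deviations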;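 also: score derived from kinetic fluorescence span divided by baseline fluorescence per well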
* = called active by the depositor; i = inactive; . = no result given.

SMILES | Kir21 inh | KCNK3 block | TMEM16A act | KCNK9 block | TMEM16A inh
COc1ccccc1C1CCN(Cc2cccc([N+](=O)[O-])c2)CC1 | -1.75 | i | i | i | i
CCOc1ccccc1NC(=O)NC1CC2CCCC(C1)N2Cc1nnnn1CCc1ccccc1 (configuration not stated) | 0.37 | -9.14* | i | i | i
Cc1cccc(CSC(Nc2ccc(F)cc2)=C(C#N)C#N)c1 | -4.53* | i | i | i | 100*
Cc1nc2ccccc2n1Cc1ccccc1 | 0.58 | i | i | i | i
CCNC(=S)N(CCc1c(C)[nH]c2ccc(Cl)cc12)Cc1ccco1 | -3.34 | i | i | i | i
CCOC(=O)C(CC)Sc1nnc2n1C(C)(C)Cc1ccccc1-2 (configuration not stated) | -0.45 | i | i | i | i
CCN=C1S/C(=C\c2cc(OCC)c(O)cc2Br)C(=O)N1CC | -0.12 | i | i | i | i
C=CCC(C)(NCc1ccccc1)c1ccc(C)cc1 (configuration not stated) | -4.88* | i | i | i | i
CCN1C(=NCc2cccc(Cl)c2)N[C@@H](c2cccc(F)c2)C(C(=O)OC)=C1C | -4.49* | i | i | i | i
CCOC(=O)c1c(COc2ccccc2)oc2ccc(O)cc12 | -0.72 | . | . | i | i
CCN1CCc2c(OCC(=O)Nc3cccc(C)c3C)cccc2C1=O | 2.13 | . | . | i | i
COc1ccccc1CN1CC(C(=O)NCc2nccn2C)CCC1=O (configuration not stated) | 0.26 | i | i | i | i
O=C1C2C3c4ccccc4C(c4ccccc43)C2c2nc3ccccc3n21 (configuration not stated) | 1.86 | i | i | -7.7* | i
Cc1cc(N2CCN(S(=O)(=O)c3ccc(Cl)cc3)CC2)c2ccccc2n1 | -0.06 | i | i | i | 100*
COCCCNCCOc1ccccc1-c1ccccc1 | -2.32 | i | i | i | i
CN(C)CCOc1ccc2c(c1)Sc1ccccc1CC2=O | -5.17* | i | i | i | i
CCN(c1ccc(NC(=O)COC(=O)C(C)N=C2NS(=O)(=O)c3ccccc32)cc1)C(C)C (configuration not stated) | . | i | i | . | .
Cc1ccc(NC(=O)CSc2nn(-c3ccc(Cl)cc3)c(=S)s2)cc1S(=O)(=O)N(C)C | -2.95 | i | i | i | 100*
CSc1cccc(NC(=O)c2ccc(CN3CCc4ccccc4C3)cc2)c1 | 0 | i | i | i | 100*
CC(CCc1ccccc1)NC(=O)CCc1cn(C)c2ccccc12 (configuration not stated) | -5.63* | i | i | i | i
COC(=O)[C@@H](c1ccccc1)N(C)S(=O)(=O)c1cccc(S(=O)(=O)N(C)[C@@H](C(=O)OC)c2ccccc2)c1 | 0.47 | i | i | -7.05* | i
CC(=O)NCCOc1nc(N2CCCCC2)nc(N2CCCCC2)n1 | -0.32 | i | -7.01* | i | i
COCCn1c(SCC(=O)NC(=O)NC2CCCC2)nc2ccccc2c1=O | . | i | i | . | .
COC(=O)c1ccc(COc2ccccc2/C=C(\C#N)C(=O)Nc2ccccc2C)cc1 | -0.35 | i | i | i | i
COCCN(CCOC)Cc1c(O)ccc2c3c(c(=O)oc12)CCC3 | -1.12 | i | i | -7.11* | i
SMILES | Kir21 inh | KCNK3 block | TMEM16A act | KCNK9 block | TMEM16A inh
CCC(C)(C)NC(=O)C(c1ccc(OC)cc1)N(C(=O)CCC(=O)Nc1cc(C)on1)c1cc(OC)ccc1OC (configuration not stated) | 0 | i | i | i | i
CC(C)(C)OC(=O)N1CCCN(C(=O)c2ccc(Cl)cc2)CC1 | 0.4 | i | i | i | i
COc1cccc(N2CCN(c3nc(C)cc(C)c3C#N)CC2)c1 | -0.23 | i | i | i | i
Cc1ccc(SCc2nc3ccccc3n2CC(=O)Nc2ccccc2)cc1 | 0.22 | i | i | -6.91* | i
Cc1ccc(CS(=O)(=O)CC(C)(O)c2ccccc2)cc1 (configuration not stated) | 0.88 | i | i | i | i
Cc1ccc(NC(=O)CN2CCc3cc4c(cc3C2)OCCCO4)cc1 | 0.36 | i | i | i | i
c1cc2c(cc1C1CCCCC1)c1c3n2CCCNC3CCC1 (configuration not stated) | -4.32* | i | i | i | i
COc1ccc(F)cc1S(=O)(=O)N1CCN(c2ccccn2)CC1 | -0.89 | i | i | i | i
COc1ccc(CCNC(=O)c2ccc(CN3CCC(Cc4ccccc4)CC3)cc2)cc1OC | -2.24 | i | -6.94* | i | i
COc1ccc(-c2cc(-c3nc4ccccn4c3NCc3ccccc3)ccc2OC)cc1 | . | -8.7* | i | . | .
Cc1cc(-c2ccccc2)nc(N/N=C/c2ccco2)n1 | 0.2 | i | i | i | i
C[C@H](CO)N1C[C@H](C)[C@@H](CN(C)C(=O)Nc2ccc(C(F)(F)F)cc2)Oc2c(NC(=O)Nc3ccc4c(c3)OCO4)cccc2C1=O | . | -8.98* | i | . | .
O=C(NC1CCCCC1)c1cccnc1Sc1ccccc1 | 0.04 | i | i | i | i
CCOC(CNC(=O)CN1C(=O)COc2ccc(S(=O)(=O)N3CCCC3)cc21)OCC | -0.33 | i | i | i | i
O=C(COc1ccc(Br)cc1)Nc1ccc([N+](=O)[O-])cn1 | -0.09 | i | i | i | i
c1ccc2c(c1)oc1c(Nc3ccc(CN4CCOCC4)cc3)ncnc12 | -5.02* | i | i | i | i
CCN=C1S/C(=C\c2ccc(O)c(OCC)c2)C(=O)N1CC | -5.73* | i | i | i | i
COc1ccc(C(=O)n2nc(C)cc2Nc2ccccc2)cc1 | 0.48 | i | i | -7.38* | i
COC(=O)C1=C(C)N(Cc2ccccc2)C(=NCCCCO)N[C@H]1CCc1ccccc1 | -5.09* | i | i | i | i
CCC(=O)NC1=C(Cl)C(=O)C(NC(=O)CC)=C(Cl)C1=O | . | -11.3* | i | . | .
COc1ccc(Cn2nnc(C(=O)Nc3ccc(F)cc3)c2N)cc1 | -0.54 | i | i | i | i
COc1ccc(-c2cc(C(F)(F)F)c(C#N)c(SCC(=O)Nc3ccc(C)cc3)n2)cc1 | 1.6 | i | i | i | i
CCc1ccc(S(=O)(=O)Nc2ccc(O)c3c(=O)cc(-c4ccccc4Cl)oc23)cc1 | -0.53 | i | i | i | i
Cc1c(Cl)cccc1NC(=O)CSc1nncn1-c1ccccn1 | -0.16 | i | i | i | i
COc1ccc(-n2c(SCC(=O)N/N=C/c3ccccc3OCC(=O)O)nc3ccccc3c2=O)cc1 | -1.3 | i | i | i | i
